Abeta rescue – qHTS for compounds that reverse cellular toxicity of Amyloid beta (A-beta) peptide in yeast: Primary Screen | yeast expressing A-beta42, growth rescue, OD600, 48 h; response scale: 0% DMSO, 100% iron-clioquinol control | Potency, µM (doses to about 46.1 µM), most hits filed as activators | 410,000 compounds, 0.063% hits; also: nearly all actives have a fitted effect of over 55% in size
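Growth rescue measured by 600 nm absorbance after 48 h yeast culture at 30 C with compound. Values normalized between DMSO and an equimolar ferric chloride plus clioquinol control.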
FUS suppressor – qHTS for Suppressors of FUS Proteinopathy: Primary screen using FUS-linked yeast assay | AID 1347120, 2019 | S. cerevisiae FUS-expressing, growth rescue, OD600, 24 h | Potency, µM (series often up to 76.6 µM), actives largely listed as activators | 390,000 compounds, 0.24% hits;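 also: plate controls were DMSO vehicle for no effect and reference control for full effect; nearly all actives have a fitted effect of over 55% in size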
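Steps: raffinose overnight preculture; dilution to OD 0.005 in 2% galactose minimal medium; compound addition (concentration series); 24hr at 30C, 99% humidity; absorbance read at 600 nm.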
TDP43 rescue – qHTS of TDP-43 Inhibitors. 410,000 compounds, 1.8% hits. TDP-43 expressing yeast growth rescue, BacTiter-Glo, 24 h. Potency, µM (doses to about 46.1 µM), for inactives: top-dose growth rescue (activation), most hits filed as activators. AID 652104, 2013; also: % of control where 0% means no effect; nearly all actives have a fitted effect of over 50% in size
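Yeast expressing TDP-43 (pregrown in raffinose, seeded at OD600=0.02 in galactose medium) exposed to compounds 24 hr at 30 deg C. Growth read by BacTiter-Glo luminescence; rescue of toxicity appears as increased signal.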
Mm-Cpn inhibitor – Inhibitors of TCP-1 ring complex (TRiC) of Methanococcus maripaludis (MmCpn): qHTS | purified Mm-Cpn ATPase, ADP Transcreener TR-FRET | Chaperonin Mm-Cpn (Methanococcus maripaludis) | Potency, µM (highest dose often 76.9 µM), inactives show at the highest dose activity, negative = inhibition, actives largely listed as inhibitors | 330,000 compounds, 0.031% hits; also: % is scaled to controls: 0 for no effect and ±100 for the full control effect; nearly all actives have a fitted effect of over 80% in size
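TR-FRET (320 nm excitation; 590 and 665 nm emission) reports ADP made from 10 uM ATP by 25 nM enzyme; compounds were preincubated 10 min, reaction run 30 min, both at 37°C.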
aSyn rescue – qHTS of alpha-syn Inhibitors. Yeast expressing alpha-synuclein, growth rescue, BacTiter-Glo, 24 h. 370,000 compounds, 0.14% hits. Potency, µM (top dose mostly 46.1 µM), without a hit: at the top dose growth rescue (activation), usual class: activators; also: % of control where 0% means no effect; nearly all actives have a fitted effect of over 65% in size
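Galactose-induced alpha-syn yeast (OD600=0.02, raffinose-pregrown) + pinned cpd, 24 hr, 30 deg C; growth by BacTiter-Glo luminescence. Growth restoration scores as activation.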
ClpP mod – qHTS Assay for Activators of ClpP. AID 651965, 2013. Potency, µM (highest dose often 57.5 µM), for the others: top-dose activity change, negative = active. ATP-dependent Clp protease proteolytic subunit (Bacillus subtilis (strain 168)), P80244. purified B. subtilis ClpP, FRET peptide cleavage, 20 min. 340,000 compounds, 1.9% hits; active = well fitted falling curve with a large enough effect; inconclusive = small, poorly fitted or top-dose-only effect; inactive = no such curve, though single readings can be large or run the other way; also: the source files actives as falling curves though it sought activators and does not explain the sign; nearly all actives have a fitted effect of over 65% in size
Target sequence (P80244 whole entry, looked up): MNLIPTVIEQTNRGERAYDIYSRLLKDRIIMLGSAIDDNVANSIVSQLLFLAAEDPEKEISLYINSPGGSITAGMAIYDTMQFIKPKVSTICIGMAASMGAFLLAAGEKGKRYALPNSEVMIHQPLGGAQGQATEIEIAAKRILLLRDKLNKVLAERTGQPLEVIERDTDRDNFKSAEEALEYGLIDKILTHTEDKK
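Purified B. subtilis ClpP, 10 microg/mL final in Tris/HCl pH8 with KCl, BSA, glycerol and Tween-20, cleaved an Abz/nitrotyrosine-quenched decapeptide. Fluorescence (ex 320, em 430) was read at 0 and 20 min at room temperature. Delta was normalized to 5.8 microM ADEP and DMSO/no-enzyme controls.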
* marks the source's active call; other numbers are inactive results; i = inactive; ? = inconclusive; / = not tested or not shown; [ ] = another dose, or the depositor's remark. Most compounds without a hit are left out; they make up all but 3.6% or so of the library. Unless noted, calls follow the shape of the dose curve; as a rule, active = well fitted curve in the direction sought with a large enough effect; inconclusive = small, poorly fitted or top-dose-only effect, or another doubt; inactive = no such curve, though single readings can be large; an effect the other way counts as inactive or inconclusive. Potency is read from the fitted curve at half-maximal effect.

SMILES	Abeta rescue	FUS suppressor	TDP43 rescue	Mm-Cpn inhibitor	aSyn rescue	ClpP mod
O=C1c2cccnc2-c2ncccc21	i	i	2.2%	1.0%	-11.9%	0.0%
O=C(NC1CCCc2ccccc21)c1cnn2c1NC(=C1CC1)C=C2C(F)F (centres undefined)	/	/	/	/	14.5%	0.8%
Cc1onc(-c2ccccc2)c1C(=O)OCC(=O)c1ccccc1	i[9.22 µM]	i	18.3%	1.2%	6.0%	-0.3%
O=C(Nc1ccccc1Oc1ccccc1)c1cc([N+](=O)[O-])ccc1Cl	i	/	3.2%	0.1%	-5.2%	1.1%
O=C(N/N=C/c1cc(Br)cc(Cl)c1O)c1ccc2c(c1)OCO2	i	i	6.31µM*	/	5.62µM*	/
CCN(CC)c1ccccc1/C=C/[n+]1ccc(CCCCI)c2ccccc21	/	/	/	/	/	-1.6%
COc1ccc2c(c1)c1nnc(SCCN3CCOCC3)nc1n2C	/	/	/	/	0.9%	-2.2%
COc1ccc2nc(/N=C(\N)NC(=O)C(C)(C)C)nc(C)c2c1	i	i	4.0%	1.3%	-0.7%	31.6µM*
Cc1ccn2c(C=O)c(-c3ccc(F)cc3)c(C=O)c2c1	i	i	20µM*	-3.2%	-8.5%	-0.6%
O=C(C#Cc1ccccc1)c1ccccc1	i	i	?	/	-5.9%	-2.2%
Cc1ccc(CCNS(=O)(=O)c2cc(-c3cc(C)no3)ccc2C)cc1	i	i	22.4µM*	/	/	-0.6%
Cc1nnc(SCC(=O)Nc2nccs2)s1	i	i	4.3%	1.8%	3.1%	-0.7%
Cc1cccc2cc(CN(C(=O)c3cccc(Cl)c3)c3ccccc3)c(=O)[nH]c12	i	i	11.5%	/	/	-0.3%
CCN(c1ccccc1)C(CNS(=O)(=O)c1ccccc1)c1ccccc1 (centres undefined)	i	i	17.8µM*	/	/	-11.5%
Nc1c(Nc2ccccc2)c2ccccc2oc1=O	i	i	?	-7.4%	17.8µM*	0.5%
C=CCN1C(=O)c2ccc(C(=O)N(C)CC(=O)Nc3ccccc3Br)cc2C1=O	i	/	0.0%	3.6%	3.6%	22.4µM*
O=C(c1ccco1)N1CCN(c2nc3ccc(Cl)cc3s2)CC1	i	i	11.2µM*	/	/	0.4%
CC1CCCC(NC(=O)c2ccc3c(=O)n(CC4CCCO4)c(=O)[nH]c3c2)C1C (centres undefined)	i	i	-12.6%	2.2%	-2.0%	25.1µM*
O=C(COc1ccc(Br)cc1Cl)c1ccc[nH]1	i	i	20µM*	1.1%	12.2%	/
O=C(CCCn1c2ccccc2c(=O)c2ccccc21)Nc1cccc(Cl)c1	i	?	35.5µM*	/	/	4.3%
N#Cc1cn(-c2ccccc2)nc1-c1ccco1	i	i	8.91µM*	0.3%	/	-17.6%
CCC(C)c1ccc(NC(=O)C2CCCN(c3ncccn3)C2)cc1 (centres undefined)	i	i	12.6µM*	0.0%	/	-12.2%
O=C(Nc1ccccc1)C1Cc2c(-c3ccccc3Oc3ccccc3)ccnc2O1 (centres undefined)	i	i	24.5%	/	13.2%	-3.6%
O=C(CN1C(=O)COc2ccccc21)Nc1ccccc1F	i	i	-9.0%	?	-9.2%	0.4%
O=C(Nc1cccc(Br)c1)N1CCC(CN2CCCCCC2)CC1	i	i	3.5%	/	/	-6.0%
SMILES	Abeta rescue	FUS suppressor	TDP43 rescue	Mm-Cpn inhibitor	aSyn rescue	ClpP mod
Cc1ccc(-c2nc3n(n2)C(c2ccccc2C)C=C(c2ccc(Cl)cc2)N3)cc1 (centres undefined)	i	i	-0.6%	/	/	-6.8%
CC(C)(C)c1ccc(N2C(=O)Cc3c2nc(N)c(C#N)c3N)cc1	i	?	-3.2%	-0.9%	/	-0.5%
O=C(Nc1nccs1)c1ccc(CSc2ccccc2)o1	i	i	11.2µM*	-0.3%	-17.8%	-3.6%
O=S(=O)(Nc1ccc2c(c1)OCCO2)c1ccc(F)c(F)c1	i	i	?	3.0%	-0.1%	/
OC(COCc1cccs1)CN1CCN(c2ccccc2Cl)CC1 (centres undefined)	i	/	17.7%	-0.2%	5.3%	-2.0%
CCOc1ccc(-c2nc(N)ncc2-c2ccc(Cl)cc2)c(O)c1	i	i	22.4µM*	-0.8%	2.9%	-0.8%
CC(C)CN1C(=O)[C@@]2(CC(=O)N(C)C2c2ccccc2)c2cc(-n3cc(CN(C)C)nn3)ccc21 (some centres undefined)	/	i	/	/	/	/
CCCCCCCCCC[n+]1ccc(/C=C/c2c(C)[nH]c3ccccc23)cc1	/	/	/	/	/	-0.1%
Nc1ccc(C=O)cc1	/	/	/	/	/	-0.2%
CCOC(=O)Cc1c(C)c2ccc(N(CC)CC)cc2oc1=O	i	i	19.8%	-4.1%	-3.9%	22.4µM*
CC(C)CN1CC(Br)C(=O)NC1=O (centres undefined)	i	i	-9.4%	/	1.4%	/
Cn1c(=N)n(CC(O)c2ccco2)c2ccccc21 (centres undefined)	i	i	-1.8%	-0.8%	-2.1%	0.5%
NC(=O)NOCc1ccc(Cl)cc1Cl	i	i	19.6%	0.4%	0.0%	/
Cc1oc2c(c1C(=O)Nc1ccc(C(=O)O)cc1)CCCC2	i	i	12.6µM*	0.7%	16.7%	-2.7%
COc1ccc(/C=C/C(=O)c2cc(F)ccc2OC(=O)c2ccccc2)cc1OC	i	i	12.6µM*	/	13.6%	1.2%
COc1cccc(NC(=O)C2CCN(S(=O)(=O)c3cc(-c4noc(C)n4)ccc3C)CC2)c1	i	i	-1.4%	/	/	-2.6%
c1cnc2c(c1)ccc1cccnc12	i	i	35.5µM*	0.7%	-6.0%	0.3%

Screening results as filed in PubChem.
